Measurements from PubChem BioAssay (NCI).
Compounds without any hit were thinned out: in the full panel of roughly 79,000, 15% have a hit. Values without a mark were called inactive. Calls of active or inactive are those of the source. No stated cut-off is given here; in the data, active means growth inhibition above about 70%; inactive means the rest.

How the values were obtained:
[1] = NCI Yeast Anticancer Drug Screen. Data for the rad52 strain (AID 147);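 further: 0% = growth of vehicle-treated control cultures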; conditions: S. cerevisiae rad52 mutant growth inhibition, stronger effect = higher value
Method in brief: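 Compounds are applied to a genetically defined yeast strain lacking normal DNA damage repair, and inhibition of growth is expressed relative to cultures given vehicle only.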

[2] = NCI Yeast Anticancer Drug Screen. Data for the wt1 strain (AID 149);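 further: 0% = growth of vehicle-treated wt1 cultures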; conditions: S. cerevisiae wt1 strain (SPY 50644) growth inhibition, stronger effect = higher value
Method in brief: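 wt1 strain grown with compound or vehicle; inhibition taken from the growth difference.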

[3] = NCI Yeast Anticancer Drug Screen. Data for the rad50EPP+ strain (AID 151);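 further: 0% = growth of vehicle-treated control cultures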; conditions: S. cerevisiae rad50 mutant strain, stronger effect = higher value
Method in brief: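 Compounds were applied to the rad50EPP+ yeast strain, which bears a defined DNA repair alteration, and growth inhibition was determined relative to vehicle-treated cultures.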

[4] = NCI Yeast Anticancer Drug Screen. Data for the mgt1 strain (AID 153); conditions: S. cerevisiae mgt1 mutant growth inhibition, stronger effect = higher value
Method in brief: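 Strain: mgt1 yeast, one of a set carrying defined DNA damage repair or cell cycle control alterations. Compound-treated growth compared with vehicle.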

[5] = NCI Yeast Anticancer Drug Screen. Data for the rad50 strain (AID 155);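 further: 0% = growth of vehicle-only cultures of the same strain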; conditions: S. cerevisiae rad50 strain growth inhibition, stronger effect = higher value
Method in brief: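 DNA repair mutant yeast, compound exposure, growth read-out; inhibition is taken relative to vehicle.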

[6] = NCI Yeast Anticancer Drug Screen. Data for the mec2-1 strain (AID 157); conditions: S. cerevisiae mec2-1 strain, stronger effect = higher value
Method in brief: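 Strain: mec2-1 (DNA repair/cell cycle alteration). Compound exposure, then growth measured; inhibition expressed relative to vehicle.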

[7] = NCI Yeast Anticancer Drug Screen. Data for the rad14 strain (AID 159);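 further: 0% = growth of vehicle-treated control cultures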; conditions: S. cerevisiae rad14 strain growth inhibition, stronger effect = higher value
Method in brief: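 DNA repair-defective yeast, compound-exposed; % growth inhibition derived by comparison with vehicle-treated controls.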

[8] = NCI Yeast Anticancer Drug Screen. Data for the sgs1 mgt1 strain (AID 161);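 further: 0% = growth of cultures given vehicle only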; conditions: S. cerevisiae sgs1 mgt1 strain, stronger effect = higher value
Method in brief: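 Test agents were incubated with a DNA-repair-mutant yeast strain. Growth was then read and compared against vehicle-treated controls.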

[9] = NCI Yeast Anticancer Drug Screen. Data for the CLN2oe strain (AID 163);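 further: 0% = growth of vehicle-only control cultures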; conditions: S. cerevisiae CLN2oe strain, stronger effect = higher value
Method in brief: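 Growth of a genetically modified yeast strain is measured after compound exposure and compared with cultures given vehicle alone.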

[10] = NCI Yeast Anticancer Drug Screen. Data for the cln2 rad14 strain (AID 165);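 further: 0% = growth equal to vehicle treated cultures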; conditions: S. cerevisiae cln2 rad14 strain, stronger effect = higher value
Method in brief: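 Compounds are applied to the cln2 rad14 yeast strain, and growth is then compared with that of vehicle-treated cultures to give inhibition.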

[11] = NCI Yeast Anticancer Drug Screen. Data for the bub3 strain (AID 167); conditions: S. cerevisiae bub3 mutant strain, stronger effect = higher value
Method in brief: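 In this screen, a yeast mutant lacking normal mitotic checkpoint function is challenged with compound. Relative growth versus vehicle gives the inhibition value.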

[12] = NCI Yeast Anticancer Drug Screen. Data for the wt2 strain (AID 169);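 further: 0% = growth of vehicle-treated yeast cultures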; conditions: S. cerevisiae wt2 strain growth inhibition, stronger effect = higher value
Method in brief: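 This strain belongs to a panel of yeast strains with defined genetic alterations in DNA damage repair or cell cycle control. Compounds are applied, and growth inhibition is measured against vehicle-treated cultures.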

[13] = NCI Yeast Anticancer Drug Screen. Data for the mlh1 strain (AID 171);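 further: 0% = growth of vehicle-treated control cultures of the same strain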; conditions: S. cerevisiae mlh1 strain growth inhibition, stronger effect = higher value
Method in brief: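 Growth of the mutant yeast strain after compound exposure, expressed as inhibition relative to vehicle-only controls.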

[14] = NCI Yeast Anticancer Drug Screen. Data for the mlh1 rad18 strain (AID 175); conditions: S. cerevisiae mlh1 rad18 strain growth inhibition, stronger effect = higher value
Method in brief: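 Read-out is yeast growth inhibition, calculated against vehicle-only controls. The compound was applied to a strain engineered with DNA damage repair alterations.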

[15] = NCI Yeast Anticancer Drug Screen. Data for the rad18 strain (AID 177); conditions: S. cerevisiae rad18 mutant growth inhibition, stronger effect = higher value
Method in brief: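 Growth of the mutant yeast strain after compound exposure, normalised to vehicle-only cultures.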

[16] = at 5.0 µM (retest, dose inferred, filed as 0.5)
[17] = at 50.0 µM (retest, dose inferred, filed as 5.0)

## O=C(CN(c1ccccc1)c1ccccc1)n1nnc2ccccc21
[1]; at 1.2 µM
  growth inhibition: 18%
[1]; at 3.7 µM
  growth inhibition: 20%
[1]; at 11.0 µM
  growth inhibition: 14%
[1]; at 33.0 µM
  growth inhibition: 39%
[1]; at 100.0 µM
  growth inhibition: 85% (active)
[2]; at 1.2 µM
  growth inhibition: 10%
[2]; at 3.7 µM
  growth inhibition: -11%
[2]; at 11.0 µM
  growth inhibition: -19%
[2]; at 33.0 µM
  growth inhibition: 0%
[2]; at 100.0 µM
  growth inhibition: 82% (active)
[3]; at 1.2 µM
  growth inhibition: 15%
[3]; at 3.7 µM
  growth inhibition: 7%
[3]; at 11.0 µM
  growth inhibition: 15%
[3]; at 33.0 µM
  growth inhibition: 42%
[3]; at 100.0 µM
  growth inhibition: 71% (active)
[4]; at 1.2 µM
  growth inhibition: 6%
[4]; at 3.7 µM
  growth inhibition: -20%
[4]; at 11.0 µM
  growth inhibition: -10%
[4]; at 33.0 µM
  growth inhibition: 9%
[4]; at 100.0 µM
  growth inhibition: 88% (active)
[5]; at 1.2 µM
  growth inhibition: -9%
[5]; at 3.7 µM
  growth inhibition: -7%
[5]; [16]
  growth inhibition: -1%
[5]; at 11.0 µM
  growth inhibition: 14%
[5]; at 33.0 µM
  growth inhibition: 28%
[5]; [17]
  growth inhibition: 76% (active)
[5]; at 50.0 µM
  growth inhibition: 74.5% (active)
[5]; at 100.0 µM
  growth inhibition: 84% (active)
[6]; at 1.2 µM
  growth inhibition: -9%
[6]; at 3.7 µM
  growth inhibition: 0%
[6]; [16]
  growth inhibition: -6%
[6]; at 11.0 µM
  growth inhibition: 13%
[6]; at 33.0 µM
  growth inhibition: 23%
[6]; [17]
  growth inhibition: 23%
[6]; at 50.0 µM
  growth inhibition: 78.6% (active)
[6]; at 100.0 µM
  growth inhibition: 85% (active)
[7]; at 1.2 µM
  growth inhibition: -19%
[7]; at 3.7 µM
  growth inhibition: -18%
[7]; at 11.0 µM
  growth inhibition: -18%
[7]; at 33.0 µM
  growth inhibition: 2%
[7]; at 100.0 µM
  growth inhibition: 85% (active)
[8]; [16]
  growth inhibition: -15%
[8]; [17]
  growth inhibition: 36%
[8]; at 50.0 µM
  growth inhibition: 47.7%
[9]; at 1.2 µM
  growth inhibition: 8%
[9]; at 3.7 µM
  growth inhibition: -9%
[9]; at 11.0 µM
  growth inhibition: -9%
[9]; at 33.0 µM
  growth inhibition: 4%
[9]; at 100.0 µM
  growth inhibition: 69%
[10]; [16]
  growth inhibition: -2%
[10]; [17]
  growth inhibition: -29%
[10]; at 50.0 µM
  growth inhibition: 52.2%
[11]; at 1.2 µM
  growth inhibition: -21%
[11]; at 3.7 µM
  growth inhibition: -19%
[11]; [16]
  growth inhibition: -42%
[11]; at 11.0 µM
  growth inhibition: -35%
[11]; at 33.0 µM
  growth inhibition: -19%
[11]; [17]
  growth inhibition: 84% (active)
[11]; at 50.0 µM
  growth inhibition: 74.4% (active)
[11]; at 100.0 µM
  growth inhibition: 76% (active)
[12]; at 1.2 µM
  growth inhibition: -7%
[12]; at 3.7 µM
  growth inhibition: 8%
[12]; at 11.0 µM
  growth inhibition: -6%
[12]; at 33.0 µM
  growth inhibition: 6%
[12]; at 100.0 µM
  growth inhibition: 80% (active)
[13]; at 1.2 µM
  growth inhibition: 9%
[13]; at 3.7 µM
  growth inhibition: 6%
[13]; at 11.0 µM
  growth inhibition: 13%
[13]; at 33.0 µM
  growth inhibition: 36%
[13]; at 100.0 µM
  growth inhibition: 86% (active)
[14]; [16]
  growth inhibition: -21%
[14]; [17]
  growth inhibition: 87% (active)
[14]; at 50.0 µM
  growth inhibition: 70.2% (active)
[15]; at 1.2 µM
  growth inhibition: 6%
[15]; at 3.7 µM
  growth inhibition: 14%
[15]; at 11.0 µM
  growth inhibition: 6%
[15]; at 33.0 µM
  growth inhibition: 30%
[15]; at 100.0 µM
  growth inhibition: 90% (active)

## OC(c1ccccc1)(c1ccccc1)c1nccc2ccccc12
[1]; at 1.2 µM
  growth inhibition: 40%
[1]; at 3.7 µM
  growth inhibition: 39%
[1]; at 11.0 µM
  growth inhibition: 48%
[1]; at 33.0 µM
  growth inhibition: 62%
[1]; at 100.0 µM
  growth inhibition: 81% (active)
[2]; at 1.2 µM
  growth inhibition: 3%
[2]; at 3.7 µM
  growth inhibition: -3%
[2]; at 11.0 µM
  growth inhibition: 26%
[2]; at 33.0 µM
  growth inhibition: -2%
[2]; at 100.0 µM
  growth inhibition: 29%
[3]; at 1.2 µM
  growth inhibition: 14%
[3]; at 3.7 µM
  growth inhibition: 14%
[3]; at 11.0 µM
  growth inhibition: 32%
[3]; at 33.0 µM
  growth inhibition: 13%
[3]; at 100.0 µM
  growth inhibition: 0%
[4]; at 1.2 µM
  growth inhibition: -11%
[4]; at 3.7 µM
  growth inhibition: 8%
[4]; at 11.0 µM
  growth inhibition: 11%
[4]; at 33.0 µM
  growth inhibition: 15%
[4]; at 100.0 µM
  growth inhibition: 51%
[5]; at 1.2 µM
  growth inhibition: 4%
[5]; at 3.7 µM
  growth inhibition: 15%
[5]; [16]
  growth inhibition: 14%
[5]; at 11.0 µM
  growth inhibition: 24%
[5]; at 33.0 µM
  growth inhibition: 39%
[5]; [17]
  growth inhibition: 50%
[5]; at 50.0 µM
  growth inhibition: 67.7%
[5]; at 100.0 µM
  growth inhibition: 70% (active)
[6]; at 1.2 µM
  growth inhibition: 0%
[6]; at 3.7 µM
  growth inhibition: 3%
[6]; [16]
  growth inhibition: 2%
[6]; at 11.0 µM
  growth inhibition: 9%
[6]; at 33.0 µM
  growth inhibition: 7%
[6]; [17]
  growth inhibition: 40%
[6]; at 50.0 µM
  growth inhibition: 75% (active)
[6]; at 100.0 µM
  growth inhibition: 49%
[7]; at 1.2 µM
  growth inhibition: 3%
[7]; at 3.7 µM
  growth inhibition: 2%
[7]; at 11.0 µM
  growth inhibition: 3%
[7]; at 33.0 µM
  growth inhibition: 3%
[7]; at 100.0 µM
  growth inhibition: 39%
[8]; [16]
  growth inhibition: -4%
[8]; [17]
  growth inhibition: 58%
[8]; at 50.0 µM
  growth inhibition: 71.5% (active)
[9]; at 1.2 µM
  growth inhibition: 25%
[9]; at 3.7 µM
  growth inhibition: 34%
[9]; at 11.0 µM
  growth inhibition: 28%
[9]; at 33.0 µM
  growth inhibition: 35%
[9]; at 100.0 µM
  growth inhibition: 59%
[10]; [16]
  growth inhibition: 6%
[10]; [17]
  growth inhibition: 7%
[10]; at 50.0 µM
  growth inhibition: 55.4%
[11]; at 1.2 µM
  growth inhibition: 14%
[11]; at 3.7 µM
  growth inhibition: 22%
[11]; [16]
  growth inhibition: 0%
[11]; at 11.0 µM
  growth inhibition: 25%
[11]; at 33.0 µM
  growth inhibition: 25%
[11]; [17]
  growth inhibition: 45%
[11]; at 50.0 µM
  growth inhibition: 60.6%
[11]; at 100.0 µM
  growth inhibition: 75% (active)
[12]; at 1.2 µM
  growth inhibition: -56%
[12]; at 3.7 µM
  growth inhibition: -17%
[12]; at 11.0 µM
  growth inhibition: -31%
[12]; at 33.0 µM
  growth inhibition: -21%
[12]; at 100.0 µM
  growth inhibition: 38%
[13]; at 1.2 µM
  growth inhibition: -2%
[13]; at 3.7 µM
  growth inhibition: 12%
[13]; at 11.0 µM
  growth inhibition: 5%
[13]; at 33.0 µM
  growth inhibition: 14%
[13]; at 100.0 µM
  growth inhibition: 54%
[14]; [16]
  growth inhibition: 12%
[14]; [17]
  growth inhibition: 74% (active)
[14]; at 50.0 µM
  growth inhibition: 51%
[15]; at 1.2 µM
  growth inhibition: 0%
[15]; at 3.7 µM
  growth inhibition: 14%
[15]; at 11.0 µM
  growth inhibition: 27%
[15]; at 33.0 µM
  growth inhibition: 55%
[15]; at 100.0 µM
  growth inhibition: 63%
